The campaign covered roughly 360,000 compounds. About 6,200 (1.7%) were called active. The sample holds actives, similar compounds and a random draw of the others, so the mix is not that of the screen. A number with no mark means an inactive call.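 Rule for the calls: active = inhibition of at least 50% at 20 µM; inactive = the rest.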
Assay: inhibition of PEG-3 promoter activity – cell-based, HeLa, luciferase luminescence, primary screen (AID 588405)
Conditions: HeLa PEG-Prom luciferase reporter, overnight, at 20 µM, hits give high values
Compound `CCCOc1ccc(Cl)cc1Nc1nc(NCCO)nc(N2CCCC2)n1` has an inhibition of 9.9%.
Work on `Cc1ccc(-c2nnc(-n3nnc4ccccc43)c3ccccc23)cc1` yielded an inhibition of 6.18%.
With `CCOc1ccc2nc(Cl)c(C3CC(c4ccccc4)=NN3C(=O)c3cccs3)cc2c1` (centres undefined) the inhibition was 55.1% (active).
In the case of `CCCC(=O)NC(C)C(c1cccs1)N1CCN(c2ccccc2)CC1` (centres undefined), the inhibition is reported as 7.84%.
Work on `CCC(C)(C)NC(=O)C(c1cccn1C)N(Cc1ccc(C)cc1)C(=O)Cn1nnc2ccccc21` (centres undefined) yielded an inhibition of 5.59%.
Work on `CC(=O)Nc1cccc(-c2cc3nc(NCc4cccnc4)n(C)c(=O)c3s2)c1` yielded an inhibition of -27.3%.
`O=C(Cc1ncc(C(F)(F)F)cc1Cl)Nc1cccc(Br)c1` gave an inhibition of 3.22%.
Compound `CSc1ccc(CNC(=O)C2(C)CCCN2C)cc1` (centres undefined) has an inhibition of 7.21%.
For `CC(C)[C@@H]1NC(=O)c2cc([N+](=O)[O-])cc(I)c2NCCC[C@@H](C(=O)NC(CC(=O)O)C(N)=O)NC(=O)[C@H](CO)NC1=O` (some centres undefined), the inhibition was 95.8% (active).
Work on `Cc1ccc(NN=C2C(=O)OC(C)(C)OC2=O)c(C)c1` yielded an inhibition of -290%.
With `Cc1cc2oc(=O)cc(CN3CCN(S(=O)(=O)c4cccs4)CC3)c2cc1C(C)C` the inhibition was 51.9% (active).
`CC(=O)N1C[C@@H](CO)[C@@H](N(C)C(=O)c2ccco2)C[C@H]1c1ccccc1` gave an inhibition of -9.39%.
In the case of `NC(Cc1ccccc1)c1csc(Nc2cc(Oc3ccccc3)ncn2)n1` (centres undefined), the inhibition is reported as 54.6% (active).
Compound `CC(C)(C)OC(=O)C[C@@H]1C/C=C\C[C@@H](CC(=O)N[C@H](CO)Cc2ccccc2)C(=O)NC[C@@H](c2ccccc2)OC1=O` has an inhibition of -6.65%.
In the case of `Cc1ccc(-c2nn(C(C)(C)C)c3ncnc(N)c23)cc1`, the inhibition is reported as 55.2% (active).
Compound `O=C1NC(O)CCN1C1CC(O)C(CO)O1` (centres undefined) has an inhibition of 15.2%.
In the case of `CC(C)(C)CC(=O)Nc1nnc(SCC(=O)NCc2cccs2)s1`, the inhibition is reported as 9.91%.
`COc1ccc(C(CC(=O)Nc2ccc(C)cc2)NC(=O)C(F)(F)F)cc1` (centres undefined) showed an inhibition of 3.66%.
In the case of `O=C(Nc1ccc(Cl)cc1)C1Cc2c(-c3ccc4c(c3)OCO4)ccnc2O1` (centres undefined), the inhibition is reported as 29%.
Compound `COC(=O)Cc1cnc(NC(=O)CSc2nc(C(C)C)cc(=O)[nH]2)s1` has an inhibition of 1.1%.
For `CCCCC[C@@H]1C=C(C(=O)OCC)[C@H](c2ccccc2)N1S(=O)(=O)c1ccc(C)cc1`, the inhibition was 12.8%.
With `COc1ccc(-c2cc(C(=O)N(C)CC(=O)Nc3ccccc3Cl)c3ccccc3n2)cc1OC` the inhibition was 43.6%.
In the case of `O=C(NCc1ccc2c(c1)OCO2)c1cc([N+](=O)[O-])ccc1N1CCOCC1`, the inhibition is reported as 17.4%.
For `CCCc1cc(=O)n2[nH]c(C)c(-c3ccc(Cl)cc3)c2n1`, the inhibition was 61.5% (active).
`CC(=O)Nc1cc(-c2ccccc2N(C)C)cn2c(-c3ccc(F)c(Cl)c3)cnc12` showed an inhibition of 32%.
Work on `COc1cccc(-c2cc3nc(NCCOc4ccccc4Cl)n(C)c(=O)c3s2)c1` yielded an inhibition of -22%.
For `COc1cc(C=C(OC(C)=O)c2ccc3c(c2)OCO3)cc(OC)c1OC`, the inhibition was 7.01%.
`Cc1cc(NC(=O)COC(=O)/C=C/c2ccc(C)o2)no1` showed an inhibition of 6.71%.
For `O=C(NCCN1CCOCC1)c1ccc(/C=C2\Sc3ccccc3N(Cc3ccc(F)cc3)C2=O)cc1`, the inhibition was 66.6% (active).
`COc1ccc(-c2cc(-c3ccc(N)cc3)nc(N)c2C#N)cc1OC` gave an inhibition of 28.4%.
With `O=C(NCc1cccnc1)c1cc(C2CCCN(C(=O)C3CCCCC3)C2)on1` (centres undefined) the inhibition was 3.87%.
With `CC(O)(c1cccc(F)c1)c1nc(-c2ccc3c(c2)OCO3)cs1` (centres undefined) the inhibition was -65.7%.
In the case of `Cc1ccc(-c2cn3cc(C)ccc3n2)cc1`, the inhibition is reported as 88.8% (active).
For `O=C(COC(=O)c1ccc(O)cc1O)NC(=O)c1ccccc1`, the inhibition was 19.7%.
Compound `COc1cc(F)c(C2=CC(=O)CC(C)(C)C2)cc1F` has an inhibition of -42.1%.
In the case of `CC(=O)Nc1ccc(C=Cc2ccc([N+](=O)[O-])cc2)cc1`, the inhibition is reported as -310%.
`CC(C)(C)c1ccc(S(=O)(=O)NC(=O)C2(C)CCN2C(=O)CC2CC2)cc1` (centres undefined) gave an inhibition of -3.67%.
`CCOc1cc(N2CCOCC2)c(OCC)cc1NC(=O)c1ccc(C)s1` gave an inhibition of -88.6%.
In the case of `O=C(c1snnc1-c1ccccc1)N1CCOCC1`, the inhibition is reported as 11.7%.
For `O=S1(=O)CC(N2CCN(CCO)CC2)CN1C1CCCC1` (centres undefined), the inhibition was -8.51%.
`Cc1nnsc1S(=O)(=O)Cc1ccccc1Cl` gave an inhibition of 14.5%.
Compound `CC(C)c1ccc(CC(=O)N2CCC2(C)C(=O)NS(=O)(=O)c2ccc(C(C)(C)C)cc2)cc1` (centres undefined) has an inhibition of 11.3%.
Compound `COC(C[C@@H]1O[C@@H]1C(=O)[C@@H](C)OCc1ccccc1)OC` has an inhibition of 7.4%.
Compound `Cc1ccc(C)c(OCCC(=O)Nc2cccc(S(=O)(=O)N3CCCC3)c2)c1` has an inhibition of 21.3%.
In the case of `O=c1[nH]c(=S)[nH]c(O)c1/C=C1\C=Nc2ccccc21`, the inhibition is reported as 60.8% (active).
With `NC(=O)CSc1nnc(NC(=O)c2ccc(Br)o2)s1` the inhibition was -5.94%.
Compound `Cc1ccc(S(=O)(=O)N2CC[C@H]3[C@@H](C2)C(=O)C[C@@H](c2ccccc2)N3S(=O)(=O)c2ccc(C)cc2)cc1` has an inhibition of -19.4%.
With `CSc1ccc(C(=O)C2CCCN(C(=O)c3ccc(C)nc3)C2)cc1` (centres undefined) the inhibition was 1.04%.
For `Cn1c(Nc2ccc(F)cc2)nc2cc(-c3ccsc3)sc2c1=O`, the inhibition was -53.6%.
For `Cc1cccn2c(=O)c(/C=C(\C#N)S(=O)(=O)c3ccc(Cl)cc3)c(N3CCC(C(N)=O)CC3)nc12`, the inhibition was -3.35%.
With `CN1OC[C@@H]2CN(S(=O)(=O)c3cccc(C(F)(F)F)c3)[C@H](c3ccc(-c4cc5ccccc5o4)cc3)C[C@@H]21` the inhibition was 68.8% (active).
With `O=C(CN1C(=O)c2ccccc2S1(=O)=O)N1CCc2ccccc21` the inhibition was 94.5% (active).
Compound `Cc1cc(C)cc(C(=O)NCCN2CCOCC2)c1` has an inhibition of 3.53%.
With `CN(CC1CCCO1)S(=O)(=O)c1ccc(C(=O)Nc2ccc(F)cc2)cc1` (centres undefined) the inhibition was 21.5%.
